Inconclusive results are not listed. Calls of active or inactive are those of the source. Calls come from the whole dose curve; as a rule, active = well fitted cell-killing curve with a large enough effect; inconclusive = small, poorly fitted or top-dose-only effect, or effect the other way; inactive = flat fitted curve, though single readings scatter. Where a SMILES comes first, the peptide text is derived from it. Bridges are numbered along the chain shown (N, C = ends). [ ]: non-standard residue; d: D form. The star is where a group is joined. X1 = CCC(C)C(N)C1=NC(C(=O)*)CS1; dOrn = NCCC[C@@H](N)C(=O)O
What was measured:
Assay in all cases: Primary qHTS to identify gynecologic anti-cancer compounds using libraries of approved drugs and bioactive compounds (AID 1345084); note: nearly all actives have a fitted effect of over 55% in size
[1] = system: CAOV3; details: Gynecologic cancer cell panel viability, ATPlite luminescence, 48 h; series mostly up to 57.5 µM
Outline: (§1)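 Luminescence from the ATPlite ATP-monitoring reagent indicates viable cell number; lower signal means cytotoxicity. Cells received compound 16 h after seeding and were exposed for 48 h across five concentrations.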

[2] = system: CASKI; details: Gynecologic cancer cell panel viability, ATPlite luminescence, 48 h; series mostly up to 57.5 µM
Outline: as §1

[3] = system: Es-2; details: Gynecologic cancer cell panel viability, ATPlite luminescence, 48 h; series mostly up to 57.5 µM
Outline: as §1

[4] = system: HeLa; details: Gynecologic cancer cell panel viability, ATPlite luminescence, 48 h; series mostly up to 57.5 µM
Outline: as §1

[5] = system: Hek293T; details: Gynecologic cancer cell panel viability, ATPlite luminescence, 48 h, control line for the selectivity index; series mostly up to 57.5 µM
Outline: as §1

[6] = system: JEG-3; details: Gynecologic cancer cell panel viability, ATPlite luminescence, 48 h; series mostly up to 57.5 µM
Outline: as §1

[7] = system: OV90; details: Gynecologic cancer cell panel viability, ATPlite luminescence, 48 h; series mostly up to 57.5 µM
Outline: as §1

[8] = system: PA-1; details: Gynecologic cancer cell panel viability, ATPlite luminescence, 48 h; series mostly up to 57.5 µM
Outline: as §1

[9] = system: SKOV3; details: Gynecologic cancer cell panel viability, ATPlite luminescence, 48 h; series mostly up to 57.5 µM
Outline: as §1

[10] = system: Tov-21-G; details: Gynecologic cancer cell panel viability, ATPlite luminescence, 48 h; series mostly up to 57.5 µM
Outline: as §1

[11] = system: Tov112D; details: Gynecologic cancer cell panel viability, ATPlite luminescence, 48 h; series mostly up to 57.5 µM
Outline: as §1
% is set by controls: 0 for no effect and ±100 for the full control effect.

CCC(C)(O)C(O)C(=O)OCc1ccc(O[C@@H]2O[C@H](CO)[C@@H](O)[C@H](O)[C@H]2O)cc1 (stereo partly drawn)
inactive: Potency [1] | Potency [2] | Potency [3] | Potency [4] | Potency [5] | Potency [6] | Potency [7] | Potency [8] | Potency [9] | Potency [10] | Potency [11]

O=C(/C=C/c1ccc(O)cc1)OC[C@]12O[C@H]1[C@@H](O)[C@@H]1C=CO[C@@H](O[C@@H]3O[C@H](CO)[C@@H](O)[C@H](O)[C@H]3O)[C@@H]12
inactive: Potency [1] | Potency [2] | Potency [3] | Potency [4] | Potency [5] | Potency [6] | Potency [7] | Potency [8] | Potency [9] | Potency [10] | Potency [11]

CCC(C)C(N)C1=NC(C(=O)N[C@@H](CC(C)C)C(=O)N[C@H](CCC(=O)O)C(=O)N[C@H](C(=O)N[C@H]2CCCCNC(=O)[C@H](CC(N)=O)NC(=O)[C@@H](CC(=O)O)NC(=O)[C@H](Cc3cnc[nH]3)NC(=O)[C@@H](Cc3ccccc3)NC(=O)[C@H]([C@@H](C)CC)NC(=O)[C@@H](CCCN)NC2=O)[C@@H](C)CC)CS1 (stereo partly drawn) (X1-L[dE]IK[dOrn]I[dF]H[dD]N; lactam 4-C)
inactive: Potency [1] | Potency [2] | Potency [3] | Potency [4] | Potency [5] | Potency [6] | Potency [7] | Potency [8] | Potency [9] | Potency [10] | Potency [11]

CC1CCC2C(C)(C)C(O)CCC2(C)C12Cc1c(O)cc3c(c1O2)CN=C3N (stereo not drawn)
inactive: Potency [1] | Potency [2] | Potency [3] | Potency [4] | Potency [5] | Potency [6] | Potency [7] | Potency [8] | Potency [9] | Potency [10] | Potency [11]

COC1=CC(=O)O[C@@H](CCc2ccccc2)[C@@H]1O
inactive: Potency [1] | Potency [2] | Potency [3] | Potency [4] | Potency [5] | Potency [6] | Potency [7] | Potency [8] | Potency [9] | Potency [10] | Potency [11]

COC(=O)C1(Cc2ccc(O)cc2)OC(=O)C(OC)=C1c1ccc(O)cc1 (stereo not drawn)
inactive: Potency [1] | Potency [2] | Potency [3] | Potency [4] | Potency [5] | Potency [6] | Potency [7] | Potency [8] | Potency [9] | Potency [10] | Potency [11]

O=C1C[C@@H](c2ccc(O)cc2)Oc2cc(O)ccc21
inactive: Potency [1] | Potency [2] | Potency [3] | Potency [4] | Potency [5] | Potency [6] | Potency [7] | Potency [8] | Potency [9] | Potency [10] | Potency [11]

CC1OC(OC2C(O)C(C(=O)O)OC(OC3CCC4(C)C(CCC5(C)C4C=CC4=C6CC(C)(C)CC(O)C6(C)CCC45C)C3(C)C)C2OC2OCC(O)C(O)C2O)C(O)C(O)C1O (stereo not drawn)
inactive: activity change, negative = cytotoxicity [1] 25.6% [at 11.6 µM] | activity change, negative = cytotoxicity [2] 17.4% [at 11.6 µM] | activity change, negative = cytotoxicity [3] -1.97% [at 11.6 µM] | activity change, negative = cytotoxicity [4] -2.13% [at 11.6 µM] | activity change, negative = cytotoxicity [5] -1.86% [at 11.6 µM] | activity change, negative = cytotoxicity [6] 0.12% [at 11.6 µM] | activity change, negative = cytotoxicity [7] 1.31% [at 11.6 µM] | activity change, negative = cytotoxicity [8] 8.55% [at 11.6 µM] | activity change, negative = cytotoxicity [9] 1.68% [at 11.6 µM] | activity change, negative = cytotoxicity [10] 7.57% [at 11.6 µM] | activity change, negative = cytotoxicity [11] 16.2% [at 11.6 µM]

COc1cc(O[C@@H]2O[C@H](CO)[C@@H](O)[C@H](O)[C@H]2O)c(CCC(=O)OC[C@H]2O[C@@H](Oc3cc(OC)c(C4OC(=O)C(C)(O)C4O)cc3CCC(=O)O)[C@H](O)[C@@H](O)[C@@H]2O)cc1C1OC(=O)C(C)(O)C1O (stereo partly drawn)
inactive: activity change, negative = cytotoxicity [1] -7.94% [at 11.6 µM] | activity change, negative = cytotoxicity [2] -4.91% [at 11.6 µM] | activity change, negative = cytotoxicity [3] 12.3% [at 11.6 µM] | activity change, negative = cytotoxicity [4] 22.8% [at 11.6 µM] | activity change, negative = cytotoxicity [5] -1.4% [at 11.6 µM] | activity change, negative = cytotoxicity [6] -12.6% [at 11.6 µM] | activity change, negative = cytotoxicity [7] -1.59% [at 11.6 µM] | activity change, negative = cytotoxicity [8] -4.41% [at 11.6 µM] | activity change, negative = cytotoxicity [9] -20.1% [at 11.6 µM] | activity change, negative = cytotoxicity [10] -4.07% [at 11.6 µM] | activity change, negative = cytotoxicity [11] 3.59% [at 11.6 µM]

CC(/C=C/C1(O)C(C)CC(O)CC1(C)C)OC1OC(CO)C(O)C(O)C1O (stereo not drawn)
inactive: Potency [1] | Potency [2] | Potency [3] | Potency [4] | Potency [5] | Potency [6] | Potency [7] | Potency [8] | Potency [9] | Potency [10] | Potency [11]

CC(=O)OC(CSC1CCC(=O)OC(C)CCC(=O)C1)C(=O)O (stereo not drawn)
inactive: Potency [1] | Potency [2] | Potency [3] | Potency [4] | Potency [5] | Potency [6] | Potency [7] | Potency [8] | Potency [9] | Potency [10] | Potency [11]

C[C@]12CC[C@@H]3c4ccc(O[C@@H]5O[C@H](C(=O)O)[C@@H](O)[C@H](O)[C@H]5O)cc4CC[C@H]3[C@@H]1CCC2=O
inactive: Potency [1] | Potency [2] | Potency [3] | Potency [4] | Potency [5] | Potency [6] | Potency [7] | Potency [8] | Potency [9] | Potency [10] | Potency [11]

OC1COC(OCC2OC(OCCc3ccccc3)C(O)C(O)C2O)C(O)C1O (stereo not drawn)
inactive: Potency [1] | Potency [2] | Potency [3] | Potency [4] | Potency [5] | Potency [6] | Potency [7] | Potency [8] | Potency [9] | Potency [10] | Potency [11]
